Reference: PubChem BioAssay (EPA / NIEHS)
The source made the active and inactive calls. How the source made its calls: active means hit-call score of the fitted dose curve at least 0.9, where 1 is the maximum; inactive means score below 0.9.

Tests used:
[1] = read-out: TIMP metallopeptidase inhibitor 2 (TIMP2), TIMP2 (gene 7077); assay: BSK_KF3CT_TIMP2: BioMAP Diversity Plus: KF3CT Assay for TIMP metallopeptidase inhibitor 2 (TIMP2) Biomarker Activity (AID 2283071); conditions: primary human keratinocytes with fibroblasts; actives raise or lower the signal
How it was run: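 ELISA readout of TIMP-2 in keratinocyte plus foreskin fibroblast co-cultures (human skin primary cells), 24 h post-dose. Gain or loss of signal fitted relative to DMSO.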

[2] = read-out: Transforming growth factor beta 1 (TGFb1), TGFB1 (gene 7040); assay: BSK_KF3CT_TGFb1: BioMAP Diversity Plus: KF3CT Assay for Transforming growth factor beta 1 (TGFb1) Biomarker Activity (AID 2283072); conditions: primary human keratinocytes with fibroblasts; actives raise or lower the signal
How it was run: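 Read-out: ELISA for TGF-b1 in keratinocyte/foreskin fibroblast human skin co-culture, 24 h after dosing; bidirectional curve fit vs DMSO baseline; gain or loss of signal scored.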

[3] = read-out: C-C motif chemokine 2 (Homo sapiens) (UniProt P13500); assay: BSK_KF3CT_MCP1: BioMAP Diversity Plus: KF3CT Assay for Monocyte Chemoattractant Protein 1 (MCP1/CCL2) Biomarker Activity (AID 2283073); conditions: primary human keratinocytes with fibroblasts; actives raise or lower the signal
How it was run: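 ELISA readout of MCP-1 after 24 h chemical dosing of a human skin primary co-culture of keratinocytes and foreskin fibroblasts. Activity was fitted in both directions against DMSO.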

[4] = read-out: urokinase plasminogen activator (uPA), PLAU (gene 5328); assay: BSK_KF3CT_uPA: BioMAP Diversity Plus: KF3CT Assay for urokinase plasminogen activator (uPA) Biomarker Activity (AID 2283075); conditions: primary human keratinocytes with fibroblasts; actives raise or lower the signal
How it was run: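 Skin co-culture (keratinocytes + foreskin fibroblasts), human primary; 24 h post-dose; uPA by ELISA; gain/loss fit vs DMSO baseline.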

[5] = read-out: CD40, CD40 (gene 958); assay: BSK_LPS_CD40: BioMAP Diversity Plus: LPS Assay for CD40 Biomarker Activity (AID 2283076); conditions: primary human HUVEC with PBMC; actives raise or lower the signal
How it was run: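 Cells were dosed, incubated 24 h, then assayed for CD40 by ELISA. Gain or loss of signal was analysed relative to DMSO controls. The culture paired human umbilical vein endothelium with peripheral blood mononuclear cells.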

[6] = read-out: E-selectin (Homo sapiens) (UniProt P16581); assay: BSK_LPS_Eselectin: BioMAP Diversity Plus: LPS Assay for Eselectin Biomarker Activity (AID 2283077); conditions: primary human HUVEC with PBMC; actives raise or lower the signal
How it was run: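 Primary human vascular co-culture (endothelium plus PBMC) was dosed with chemical, then E-selectin quantified by ELISA at 24 h. Endpoint values derive from bidirectional curve fitting relative to DMSO.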

[7] = BSK_LPS_SRB: Viability Assessment in the BioMAP Diversity Plus: LPS Assay (AID 2283079); conditions: primary human HUVEC with PBMC;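 further: total protein by sulforhodamine B absorbance as a cytotoxicity measure; measured one day after compound addition; fitted in both directions against DMSO so loss or gain of signal counts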
How it was run: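 Readout is SRB absorbance at 560 nm (0.1% stain, TCA-fixed parallel cultures) as a total-protein cytotoxicity measure. Cells: primary human umbilical vein endothelium plus peripheral blood mononuclear cells, 24 h after chemical exposure; DMSO served as baseline.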

[8] = read-out: Interleukin-1 alpha (IL1a), IL1A (gene 3552); assay: BSK_LPS_IL1a: BioMAP Diversity Plus: LPS Assay for Interleukin-1 alpha (IL1a) Biomarker Activity (AID 2283080); conditions: primary human HUVEC with PBMC; actives raise or lower the signal
How it was run: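 ELISA read-out of IL-1 alpha from a human primary vascular co-culture (endothelium plus PBMC) under LPS, sampled 24 hours post-dosing. Activity was fitted in both directions relative to DMSO controls.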

[9] = read-out: Monocyte Chemoattractant Protein-1 (MCP1), CCL2 (gene 6347); assay: BSK_LPS_MCP1: BioMAP Diversity Plus: LPS Assay for Monocyte Chemoattractant Protein-1 (MCP1) Biomarker Activity (AID 2283081); conditions: primary human HUVEC with PBMC; actives raise or lower the signal;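 on AC50: secreted MCP-1 protein quantified by ELISA in culture supernatant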
How it was run: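 Human endothelial–PBMC co-cultures were dosed with chemical, then LPS-driven MCP-1 levels were quantified by ELISA at 24 h. Activity in either direction was fitted versus DMSO negative control.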

[10] = BSK_LPS_PGE2: BioMAP Diversity Plus: LPS Assay for Prostaglandin E2 (PGE2) Biomarker Activity (AID 2283082); conditions: primary human HUVEC with PBMC; actives raise or lower the signal;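 on AC50: secreted prostaglandin E2 measured by ELISA in LPS-stimulated co-culture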
How it was run: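 ELISA read-out of PGE2 from human umbilical vein endothelial cells co-cultured with peripheral blood mononuclear cells under LPS, 24 h post-dose. Gain or loss of signal scored relative to DMSO baseline.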

[11] = read-out: Macrophage colony-stimulating factor (MCSF), CSF1 (gene 1435); assay: BSK_LPS_MCSF: BioMAP Diversity Plus: LPS Assay for Macrophage colony-stimulating factor (MCSF) Biomarker Activity (AID 2283083); conditions: primary human HUVEC with PBMC; actives raise or lower the signal
How it was run: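 ELISA readout of M-CSF after 24 h compound exposure in a human endothelial/PBMC co-culture. Activity, in either direction, is fitted relative to DMSO vehicle.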

[12] = read-out: Tissue Factor, F3 (gene 2152); assay: BSK_LPS_TissueFactor: BioMAP Diversity Plus: LPS Assay for Tissue Factor Biomarker Activity (AID 2283084); conditions: primary human HUVEC with PBMC; actives raise or lower the signal
How it was run: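 ELISA signal for cell-surface Tissue Factor (CD142) was read 24 h after compound dosing of an LPS-stimulated human endothelial–PBMC primary co-culture. Gain or loss of signal was scored relative to DMSO.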

[13] = read-out: Tumor necrosis factor (Homo sapiens) (UniProt P01375); assay: BSK_LPS_TNFa: BioMAP Diversity Plus: LPS Assay for Tumour Necrosis Factor alpha (TNFa) Biomarker Activity (AID 2283085); conditions: primary human HUVEC with PBMC; actives raise or lower the signal;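 on AC50: TNFa protein level quantified by ELISA in the co-culture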
How it was run: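 HUVEC/PBMC co-culture, LPS-stimulated; 24 h post-dose; TNFa by ELISA; gain or loss of signal fitted bidirectionally vs DMSO baseline.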

[14] = read-out: Vascular cell adhesion molecule 1 (VCAM1), VCAM1 (gene 7412); assay: BSK_LPS_VCAM1: BioMAP Diversity Plus: LPS Assay for Vascular cell adhesion molecule 1 (VCAM1) Biomarker Activity (AID 2283086); conditions: primary human HUVEC with PBMC; actives raise or lower the signal
How it was run: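 ELISA read-out of VCAM-1 at 24 h post-dosing in an LPS-driven HUVEC/PBMC primary human co-culture; gain or loss of signal fitted bidirectionally against DMSO baseline. Cytotoxicity tracked in parallel cultures by SRB total-protein staining.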

[15] = read-out: CD38, CD38 (gene 952); assay: BSK_SAg_CD38: BioMAP Diversity Plus: SAg Assay for CD38 Biomarker Activity (AID 2283087); conditions: primary human HUVEC with PBMC; actives raise or lower the signal
How it was run: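 Measures CD38 on a human endothelial/PBMC co-culture driven by SEB and TSST-1, 24 h after compound exposure, using ELISA with fluorescence detection; DMSO defines baseline for bidirectional curve fitting.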

[16] = read-out: CD40, CD40 (gene 958); assay: BSK_SAg_CD40: BioMAP Diversity Plus: SAg Assay for CD40 Biomarker Activity (AID 2283088); conditions: primary human HUVEC with PBMC; actives raise or lower the signal
How it was run: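 Compounds were dosed onto a human primary endothelial–PBMC co-culture, and after 24 h CD40 was quantified by ELISA using a fluorescence signal. Activity in either direction was fitted relative to DMSO.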

[17] = read-out: CD69, CD69 (gene 969); assay: BSK_SAg_CD69: BioMAP Diversity Plus: SAg Assay for CD69 Biomarker Activity (AID 2283089); conditions: primary human HUVEC with PBMC; actives raise or lower the signal;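 on AC50: cell surface CD69 protein quantified by ELISA with fluorescence detection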
How it was run: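 Values derive from bidirectional fitting relative to DMSO vehicle. Cells: umbilical vein endothelium plus peripheral blood mononuclear cells, treated 24 h before fluorescent ELISA for CD69.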

[18] = read-out: Monocyte Chemoattractant Protein-1 (MCP1), CCL2 (gene 6347); assay: BSK_SAg_MCP1: BioMAP Diversity Plus: SAg Assay for Monocyte Chemoattractant Protein-1 (MCP1) Biomarker Activity (AID 2283090); conditions: primary human HUVEC with PBMC; actives raise or lower the signal
How it was run: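 Values derive from bidirectional fitting of ELISA-measured MCP1 against DMSO controls. Readings were taken 24 h after dosing human vascular endothelial cells co-cultured with peripheral blood mononuclear cells under superantigen stimulation.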

[19] = read-out: Interleukin-8 (IL8), CXCL8 (gene 3576); assay: BSK_LPS_IL8: BioMAP Diversity Plus: LPS Assay for Interleukin-8 (IL8) Biomarker Activity (AID 2283078); conditions: primary human HUVEC with PBMC; actives raise or lower the signal
How it was run: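 Readout is IL-8 by ELISA, taken 24 h after compounds were added to LPS-stimulated endothelial/PBMC co-cultures. Both increases and decreases relative to DMSO control were scored through bidirectional fitting.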

Measured: AC50

E-selectin (Homo sapiens), sequence (P16581 whole entry, looked up): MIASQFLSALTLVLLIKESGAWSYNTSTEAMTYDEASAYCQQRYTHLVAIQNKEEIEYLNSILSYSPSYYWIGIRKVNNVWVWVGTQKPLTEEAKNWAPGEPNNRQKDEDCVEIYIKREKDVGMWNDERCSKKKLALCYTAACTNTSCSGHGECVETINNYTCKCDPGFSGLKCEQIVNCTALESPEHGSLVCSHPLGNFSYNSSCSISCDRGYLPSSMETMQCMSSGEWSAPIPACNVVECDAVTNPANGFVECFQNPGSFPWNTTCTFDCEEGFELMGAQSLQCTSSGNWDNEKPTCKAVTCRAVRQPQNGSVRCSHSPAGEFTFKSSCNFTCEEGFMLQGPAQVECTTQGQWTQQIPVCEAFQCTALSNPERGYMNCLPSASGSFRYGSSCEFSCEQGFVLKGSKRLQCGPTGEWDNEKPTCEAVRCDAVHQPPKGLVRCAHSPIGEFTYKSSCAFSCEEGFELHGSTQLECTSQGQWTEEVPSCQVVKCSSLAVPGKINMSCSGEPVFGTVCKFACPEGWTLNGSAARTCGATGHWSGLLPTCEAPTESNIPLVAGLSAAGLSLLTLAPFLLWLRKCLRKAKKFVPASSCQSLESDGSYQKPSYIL
Tumor necrosis factor (Homo sapiens), sequence (P01375 whole entry, looked up): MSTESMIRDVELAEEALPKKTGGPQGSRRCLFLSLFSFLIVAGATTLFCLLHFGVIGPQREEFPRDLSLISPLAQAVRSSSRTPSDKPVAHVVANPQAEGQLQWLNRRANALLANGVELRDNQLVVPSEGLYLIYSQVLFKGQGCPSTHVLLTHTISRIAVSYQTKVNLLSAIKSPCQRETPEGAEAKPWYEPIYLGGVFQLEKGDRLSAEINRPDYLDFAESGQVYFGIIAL

COc1ccc(-c2ccccc2)cc1NNC(=O)OC(C)C
inactive: [1] | [2] | [3] | [4] | [5] | [6] | [7] | [8] | [9] | [11] | [12] | [14] | [15] | [16] | [17] | [18]
active: [10] 1.84 µM | [13] 4.44 µM

CC(C)Oc1cccc(NC(=O)c2ccccc2C(F)(F)F)c1
inactive: [1] | [2] | [3] | [4] | [5] | [6] | [8] | [9] | [10] | [11] | [12] | [13] | [14] | [15] | [16] | [17] | [18]
active: [7] 16.7 µM

CCOc1cc(C(C)(C)C)ccc1C1COC(c2c(F)cccc2F)=N1 (configuration not stated)
active: [1] 15.1 µM | [2] 33 µM | [3] 20 µM | [4] 27.1 µM | [5] 29.2 µM | [6] 33.2 µM | [19] 26 µM | [7] 26.2 µM | [8] 30.5 µM | [9] 33.4 µM | [10] 32.1 µM | [11] 20.9 µM | [12] 36.8 µM | [13] 30.4 µM | [14] 31.4 µM | [15] 18.8 µM | [16] 15.8 µM | [17] 20.5 µM | [18] 28.5 µM

COC(=O)N(C(=O)N1CO[C@@]2(C(=O)OC)Cc3cc(Cl)ccc3C2=N1)c1ccc(OC(F)(F)F)cc1
active: [5] 12.4 µM | [7] 5.89 µM | [15] 5.95 µM | [16] 5.46 µM | [17] 6.93 µM | [18] 5.47 µM
inactive: [1] | [2] | [3] | [4] | [6] | [8] | [9] | [10] | [11] | [12] | [13] | [14]

CC1(C)CCC(=Cc2ccc(Cl)cc2)C1(O)Cn1cncn1 (configuration not stated)
inactive: [1] | [2] | [3] | [4] | [5] | [7] | [8] | [9] | [10] | [11] | [12] | [13] | [14] | [15] | [16] | [17] | [18]

CCOc1nc(C(Cl)(Cl)Cl)ns1
inactive: [1] | [2] | [4] | [5] | [6] | [19] | [7] | [8] | [9] | [10] | [11] | [12] | [13] | [14] | [15] | [16] | [17] | [18]

Clc1cccc(C(Cl)(Cl)Cl)n1
inactive: [1] | [2] | [3] | [4] | [5] | [7] | [8] | [9] | [10] | [11] | [12] | [13] | [14] | [15] | [16] | [17] | [18]

O=C1C2CC=CCC2C(=O)N1SC(Cl)(Cl)Cl (configuration not stated)
active: [1] 11.2 µM | [3] 11.8 µM | [5] 22.3 µM | [11] 29 µM | [12] 31.4 µM | [13] 36.6 µM | [14] 14.3 µM | [15] 30.5 µM
inactive: [7] | [8] | [9] | [10] | [16] | [17]

CC(C)N1C(=O)c2ccccc2NS1(=O)=O
active: [3] 0.535 µM
inactive: [1] | [2] | [4] | [5] | [19] | [7] | [8] | [9] | [10] | [11] | [12] | [13] | [14] | [15] | [16] | [17] | [18]
